# Assay outcomes: PubChem, National Center for Advancing Translational Sciences (NCATS)
# Most compounds without a hit are left out; they make up all but 2.4% or so of the library.
# D2 ag-1: HTS Assay for Allosteric Agonists of the Human D2 Dopamine Receptor: Primary Screen for Agonists | HEK293 T-REx D2 cells, calcium flux agonist mode | actives 0.53% (n = 340,000) | activation, % at 2 µM | D(2) dopamine receptor (Homo sapiens), P14416;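 active means activation over 3 SD above normal in the single-dose calcium agonist read, cut at about 30% in these data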; further: 0% is about no effect
# Target sequence (P14416 whole entry, looked up): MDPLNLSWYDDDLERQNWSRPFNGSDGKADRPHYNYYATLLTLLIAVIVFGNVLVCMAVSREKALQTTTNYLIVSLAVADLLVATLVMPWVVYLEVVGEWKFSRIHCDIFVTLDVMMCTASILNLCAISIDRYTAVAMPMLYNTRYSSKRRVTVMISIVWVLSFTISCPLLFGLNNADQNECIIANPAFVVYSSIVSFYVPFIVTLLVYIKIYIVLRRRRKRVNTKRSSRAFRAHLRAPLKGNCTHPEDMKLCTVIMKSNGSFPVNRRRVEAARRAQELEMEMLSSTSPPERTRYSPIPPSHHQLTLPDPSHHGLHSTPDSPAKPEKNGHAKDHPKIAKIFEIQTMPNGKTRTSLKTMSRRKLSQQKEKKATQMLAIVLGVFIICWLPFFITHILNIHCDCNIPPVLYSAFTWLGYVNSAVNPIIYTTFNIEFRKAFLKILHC
#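 Tetracycline-induced HEK293 T-REx cells with force-coupled D2 receptor, plated overnight at 30 C, loaded with no-wash calcium dye. After a 10 s baseline, compound was pin-added and calcium flux read kinetically for 180 s; calcium rises flagged agonists.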
# D2 PAM-1: Beta-Arrestin HTS for Positive Allosteric Modulators of the Human D2 Dopamine Receptor: Potentiators; potentiation, % (concentration not given with the values); AID 624464, 2012; actives 0.23% (n = 360,000); D(2) dopamine receptor (Homo sapiens), P14416; DiscoveRx D2 beta-arrestin cells, luminescence, 90 min; 100% = 57 uM dopamine signal; in the data active means potentiation above about 50%; inconclusive means mostly about 30% to 49%
#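 PathHunter D2 cells, attached overnight at 37 deg C, received compound in DMSO plus dopamine at EC20 (50 nM final) for 90 min at 37 deg C. Beta-arrestin recruitment was read as luminescence after 1 h with detection reagent at ambient temperature.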
# D2 PAM-2: HTS Assay for Positive Allosteric Modulators of the Human D2 Dopamine Receptor: Primary Screen for Potentiators. potentiation, % at 10 µM. HEK293 T-REx D2, calcium flux, EC20 dopamine potentiation. actives 0.34% (n = 340,000). AID 485347, 2010. D(2) dopamine receptor (Homo sapiens), P14416;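 active means potentiation over 3 SD above the plate norm, cut at about 30% in these data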; further: 0% is about no effect
#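 Tetracycline-induced HEK293 T-REx cells force-coupled to calcium signalling expressed D2; compounds were pin-added after a 10 s baseline, read kinetically 180 s, then an EC20 dopamine challenge followed with a further 180 s calcium read.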
# D2 antagonist: HTS Assay for Allosteric Antagonists of the Human D2 Dopamine Receptor: Primary Screen for Antagonists; actives 2% (n = 340,000); HEK293 TREx D2 cells, calcium flux, dopamine EC80; D(2) dopamine receptor (Homo sapiens), P14416; inhibition, % at 10 µM; in the data active means inhibition above about 30%; inactive means below that, where a call was filed; further: 0% is about no effect
#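 Cells plated overnight at 30 C with tetracycline; no-wash calcium dye, 30–90 min RT; 10 s baseline; compound pinned; 180 s read; EC80 dopamine added; another 180 s read.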
# D2 ag-2: Beta-Arrestin HTS for Positive Allosteric Modulators of the Human D2 Dopamine Receptor: Agonists. activation, % (no concentration beside the values). DiscoveRx PathHunter D2 beta-arrestin, luminescence, 90 min; 100% = 57 uM dopamine signal. AID 624465, 2012. actives 0.084% (n = 360,000); in the data active means activation above about 40%; inconclusive means between about 15% and that limit
#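 Agonist mode: compounds alone added to overnight-plated D2 PathHunter cells for 90 min at 37 C, with 57 uM final dopamine (EC100) defining full response. Beta-arrestin recruitment detected by chemiluminescent reagent, read after 1 h at ambient temperature.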
# Active calls of the source: *; ? = inconclusive; / = no result given; ! = a repeat was not active.
SMILES,D2 ag-1,D2 PAM-1,D2 PAM-2,D2 antagonist,D2 ag-2
CC(NC(=O)c1ccco1)C(=O)NC(C)c1cc(F)c(Cl)cc1Cl (stereo unspecified),1,-19,30*,-3,-5
O=C(CN1C(=O)NC(Cc2ccccc2)C1=O)Nc1ccc(F)c(Cl)c1 (stereo unspecified),1,-2,3,33*,5
COc1ccc(NC(=O)CN2CCN(c3ccccc3F)CC2)cc1,0,-42,6,-1,-1
Cn1cc(S(=O)(=O)N2CCN(c3ccccc3F)CC2)c(=O)n(C)c1=O,0,-9,0,32*,-3
Cc1cc(=O)[nH]c(N/N=C/c2ccc(-c3ccc(F)cc3)o2)n1,-1,-6,-9,48*,-4
CCOc1ccc(/C=C(\C#N)c2nc(-c3cc4ccccc4oc3=O)cs2)c(OCC)c1,1,/,-1,/,/
CN(C(=O)COC(=O)c1cc(F)c(F)cc1Cl)c1ccccc1,-1,-5,-1,32*,3
CCC(=O)N1CCc2cc(S(=O)(=O)CCC(=O)Nc3ccc(Cl)c(C(F)(F)F)c3)ccc21,0,/,28,/,/
CCCNC(=O)NCCc1c(C)[nH]c2ccccc12,0,-4,7,-1,5
COc1ccc(C(CNC(=O)c2cc3c(s2)CCC(C)C3)N2CCCC2)cc1 (stereo unspecified),0,-8,-25,72*,-1
CN(CCNC(=O)CCCOc1cc(=O)n(C)c2ccccc12)Cc1ccccc1,0,-8,/,47*,-4
Cc1ccc(CN2CCC(c3cc(-c4cccs4)n[nH]3)CC2)cc1,1,-18,-21,70*,1
CC(=O)NCC1CCCN(Cc2cn(-c3ccccc3)nc2-c2ccc3c(c2)OCO3)C1 (stereo unspecified),0,-13,-21,-13,1
CC(=O)Oc1ccc(Oc2ccc(-c3noc(C)n3)cc2)cc1,0,-15,33*,18,1
COc1cc(C(=O)OC(C)CN2CCOCC2)cc(OC)c1OC (stereo unspecified),-1,-13,1,40*!,-1
COCCn1nnnc1CN1CCSCC1,1,-7,1,-11,3
COc1ccccc1N1CCN(C2CCCC(C)C2)CC1 (stereo unspecified),0,-23,-22,34*,-2
COc1ccc(C(=O)Nc2nnc(C)s2)cc1S(=O)(=O)N1CCOCC1,0,-1,6,17,-1
CC(C)OP(=O)(OC(C)C)C(Nc1cccc(C(=O)O)c1)c1ccccc1 (stereo unspecified),0,-2,-11,3,0
COc1ccccc1N1CCN(CCCNC(=O)C2CCCN(c3ncnc4c3nc3n4CCCCC3)C2)CC1 (stereo unspecified),0,-17,5,76*,-5
COc1ccc(CCNC(=O)CN(C)S(=O)(=O)c2cccs2)cc1,0,6,-11,32*,-3
COc1ccc(NC(C)=O)cc1NC(=O)C1(c2cccs2)CCOCC1,-1,/,-5,/,/
O=S(=O)(c1ccc2ccccc2c1)N1CCOCC1,1,-5,25,-4,1
COc1cccc(OC)c1OCCNCC1COc2ccccc2O1 (stereo unspecified),/,-23,/,/,1
Cc1cc(CN2CCN(c3cccc(C)c3C)CC2)cs1,-1,/,-26,/,/
Clc1ccc(-c2cn3c(n2)SCC3)cc1,0,-5,-8,-12,-5
COc1ccc(-c2nc3cc(NC(=O)COc4ccccc4C)ccc3o2)cc1,2,/,-5,/,/
Cc1ccccc1N(C(=O)c1ccccn1)C(C(=O)NCc1ccccc1)c1cccnc1 (stereo unspecified),/,-3,36*,/,0
COc1ccc(OCCN2C(=O)NC(C)(c3ccc(C)cc3)C2=O)cc1 (stereo unspecified),0,1,66*,17,0
